A selection: hits, their analogues and other compounds. The true share with any hit is near 3.2%.
Tau FP inhib: qHTS for Inhibitors of Tau Fibril Formation, Fluorescence Polarization; Microtubule-associated protein tau (Homo sapiens), P10636; K18 P301L tau heparin fibrillization, Alexa594 FP, 6 h; Potency, µM (titrated, usually from 57.7 µM), without a hit: at the highest dose activity, negative = inhibition, actives largely listed as inhibitors; 280,000 compounds, 0.39% hits; AID 1468, 2008; note: nearly all actives have a fitted effect of over 55% in size
Target sequence (P10636 561-689 P618L limits assumed): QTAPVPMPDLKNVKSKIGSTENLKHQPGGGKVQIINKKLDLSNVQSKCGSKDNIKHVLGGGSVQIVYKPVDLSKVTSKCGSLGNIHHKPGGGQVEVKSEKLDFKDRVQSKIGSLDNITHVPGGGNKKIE
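Human K18 P301L fragment (15 uM unlabeled plus 0.24 uM Alexa 594-labeled) in 100 mM sodium acetate pH 7 with compound, aggregation induced by 20 uM heparin for 6 hr at 37 C. ThT (30 uM) added for 1 hr, then Alexa 594 FP read.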
Tau fluor counter: Counterscreen qHTS for Inhibitors of Tau Fibril Formation, Fluorescence Polarization; Potency, µM (series often up to 57.7 µM), for inactives: at the top dose activity change, negative = decrease; tau K18 P301L Alexa594 fluorescence, heparin fibrillization; 280,000 compounds, 0.93% hits; AID 1463, 2008; note: nearly all actives have a fitted effect of over 55% in size
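Human tau K18 P301L (15 uM unlabeled, 0.24 uM Alexa 594-labeled) in 100 mM sodium acetate pH 7 with 20 uM heparin, 6 hr at 37 C. ThT 30 uM added, 1 hr ambient; Alexa 594 FP and total fluorescence read at 555/632 nm.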
TexasRed fluor: Total Fluorescence Counterscreen for Inhibitors of the Interaction of Thyroid Hormone Receptor and Steroid Receptor Coregulator 2; TRb/SRC2 Texas Red total fluorescence interference; 280,000 compounds, 0.29% hits; Potency, µM (titrated, usually from 106 µM), without a hit: at the highest dose fluorescence change, negative = quenching; AID 1479, 2009; active = well fitted curve in either direction with a large enough effect; inconclusive = small, poorly fitted or top-dose-only effect
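Flags fluorescent or light-absorbing compounds by total fluorescence, S + 2P, at 555 nm excitation and 632 nm emission. Mixture: 20 nM Texas Red SRC2 peptide, 0.6 uM human TRb LBD, 1 uM T3, 5% DMSO; compound exposure 5 h at ambient temperature.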
TRb SRC2 PPI: qHTS for Inhibitors of the Interaction of Thyroid Hormone Receptor and Steroid Receptor Coregulator 2 | 280,000 compounds, 0.065% hits | AID 1469, 2008 | Thyroid hormone receptor beta (Homo sapiens), P10828 | TRbeta-SRC2 peptide binding, fluorescence polarization; receptor liganded with 1 µM T3 | Potency, µM (series often up to 106 µM), for the others: top-dose activity change, negative = inhibition, hits mostly inhibitors;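 note: plate controls were bound peptide for no effect and peptide without receptor for full effect; nearly all actives have a fitted effect of over 50% in size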
Target sequence (P10828 whole entry, looked up): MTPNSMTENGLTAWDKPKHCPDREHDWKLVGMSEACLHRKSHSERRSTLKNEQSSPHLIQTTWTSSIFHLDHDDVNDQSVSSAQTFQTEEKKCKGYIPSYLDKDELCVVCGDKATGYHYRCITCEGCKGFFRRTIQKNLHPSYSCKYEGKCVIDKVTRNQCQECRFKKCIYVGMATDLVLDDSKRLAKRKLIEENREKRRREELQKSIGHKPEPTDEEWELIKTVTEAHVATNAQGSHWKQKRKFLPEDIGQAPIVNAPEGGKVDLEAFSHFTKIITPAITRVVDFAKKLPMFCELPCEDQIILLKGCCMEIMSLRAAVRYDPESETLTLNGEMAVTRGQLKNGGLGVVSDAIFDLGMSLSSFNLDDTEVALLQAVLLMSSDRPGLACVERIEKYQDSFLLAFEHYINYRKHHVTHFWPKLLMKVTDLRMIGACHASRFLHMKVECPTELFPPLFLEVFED
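Human TRb ligand-binding domain (0.6 uM) is mixed with 20 nM Texas Red SRC2 peptide and 1 uM T3; after compound addition and 5 hr at ambient temperature, polarization is measured and normalized to unbound and bound controls.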
RGS12 GoLoco inh: qHTS Assay for Inhibitors of RGS12 GoLoco Motif Activity (Red Fluorophore). Potency, µM (doses to about 61.6 µM), inactives show top-dose activity, negative = inhibition, actives largely listed as inhibitors. AID 880, 2007. Gai1:RGS12 GoLoco peptide FP, rhodamine, 10 min. Guanine nucleotide-binding protein G(i) subunit alpha-1 (Homo sapiens), P63096. 230,000 compounds, 0.44% hits; active = well fitted inhibition curve with a large enough effect, not every such curve was filed as active; inactive = no such curve, though single readings can be large or run the other way; note: nearly all actives have a fitted effect of over 30% in size
Tau fibril ThT: qHTS for Inhibitors of Tau Fibril Formation, Thioflavin T Binding | AID 1460, 2008 | recombinant tau K18 P301L (four-repeat tau fragment), heparin-induced fibrillization, ThT fluorescence | Microtubule-associated protein tau (Homo sapiens), P10636 | Potency, µM (highest dose often 57.4 µM), for inactives: at the highest dose activity, negative = inhibition, actives largely listed as inhibitors | 270,000 compounds, 2.1% hits; note: nearly all actives have a fitted effect of over 55% in size
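Heparin-induced fibrillization of the P301L-mutant K18 repeat-domain fragment of human tau was followed by ThT binding in quantitative high-throughput format.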
The depositor's hits bear a star; ? = inconclusive; nt = no result given; [ ] = remark or other dose. Unless noted, calls come from the whole dose curve; as a rule, active = well fitted curve in the direction sought with a large enough effect; inconclusive = small, poorly fitted or top-dose-only effect, or another doubt; inactive = no such curve, though single readings can be large; an effect the other way counts as inactive or inconclusive. Unless noted, % is set by controls: 0 for no effect and ±100 for the full control effect; potency is the fitted concentration of half-maximal effect.

SMILES	Tau FP inhib	Tau fluor counter	TexasRed fluor	TRb SRC2 PPI	RGS12 GoLoco inh	Tau fibril ThT
COc1ccc(-c2nc(-c3ccccn3)ncc2S(C)(=O)=O)cc1	-3.9%	-0.7%	1.2%	-2.9%	4.4%	-3.1%
Cc1oc2ncn(C)c(=O)c2c1C(=O)NC(C)c1ccccc1 (stereo not drawn)	-14.2%	-10.0%	0.282µM*[quencher]	-29.5%	nt	-1.3%
CCn1c2ccccc2c2cc(NC(=O)COC(=O)c3cc(Cl)c(N)cc3OC)ccc21	3.5%	10µM*[quencher]	-8.4%	-5.0%	0.3%	?
O=C1C(=O)N(Cc2cccc([N+](=O)[O-])c2)c2ccccc21	4.9%	3.2%	-0.8%	2.8%	-5.3%	-12.5%
O=C(O)c1ccc(S(=O)(=O)N[C@@H](Cc2ccc(O)cc2)C(=O)O)cc1	nt	nt	-2.0%	5.6%	nt	nt
O=C(NC1CCCCC1)c1ccc2c(c1)N(Cc1ccc(F)cc1)C(=O)c1ccccc1S2(=O)=O	-14.6%	?	?	-26.0%	nt	?
CN1CCN(c2ncc3nc(CCc4ccccc4)c(=O)n(C)c3n2)CC1	nt	nt	nt	nt	7.6%	nt
COc1ccc(-n2sc3c(c2=S)-c2cc(OC)ccc2NC3(C)C)cc1	?	7.94µM*[quencher]	-6.1%	-5.4%	5.1%	?
O=C1c2cccnc2C(=O)N1Cc1ccccc1	-1.8%	-0.8%	-2.0%	1.1%	4.2%	-1.0%
CS(=O)(=O)N1CCC[C@@]2(CCN(Cc3ccccc3)C2)C1	nt	nt	nt	nt	5.9%	nt
O=C1/C(=C/c2ccco2)CCC1C1CCCC1 (stereo not drawn)	-7.3%	-17.9%	-0.4%	0.6%	35.8%	?
COc1cccc(CCNC(=O)c2c(O)nc3c(C)cccn3c2=O)c1	7.1%	-18.0%	6.9%	-12.0%	nt	?
Cc1[nH]nc2c1C(c1ccc(-c3ccc(Cl)cc3)o1)C(C#N)=C(N)O2 (stereo not drawn)	-8.7%	?	-2.6%	-6.8%	7.0%	10µM*
COC/C=C/C1=CC2=CC(=O)C(C)(OC(=O)c3cnc4ccccc4n3)C(=O)C2=CN1CCCCO (stereo not drawn)	?	-16.9%[11.6 µM]	?	-2.7%[11.2 µM]	-1.0%[14.2 µM]	12.6µM*
COC/C=C/C1=CC2=CC(=O)C(C)(OC(=O)c3cnc4ccccc4n3)C(=O)C2=CN1Cc1ccccc1 (stereo not drawn)	?	?	-12.8%[11.2 µM]	-0.9%[11.2 µM]	6.5%[14.2 µM]	10µM*
O=C(Nc1ccccc1)N(Cc1cccs1)c1ccc(Cl)cc1	-6.7%	-22.3%	?	-13.9%	nt	-16.9%
Cc1cccc(NC(=O)CSc2cn(CC(=O)N3CCC(C)CC3)c3ccccc23)c1C	-6.7%	-13.8%	-0.4%	-2.7%	nt	?
O=C(CN1C(=O)NC(Cc2c[nH]c3ccccc23)C1=O)Nc1cccc(S(=O)(=O)N2CCCC2)c1 (stereo not drawn)	-3.7%	-2.9%	-1.5%	2.0%	-26.6%	?
Cc1cccc(NC(=O)CCS(=O)(=O)c2cccc3nsnc23)c1C	?	-22.2%	0.0%	0.9%	3.3%	20µM*
O=c1cc(-c2ccccc2)[nH]c2[nH]n(-c3ccccc3)c(=O)c12	?	-22.2%	-4.0%	-3.1%	4.9%	20µM*
O=c1cc(-c2ccccc2)nc(SCc2nc(-c3cccc(C(F)(F)F)c3)no2)[nH]1	-3.2%	3.8%	-1.3%	1.0%	nt	9.2%
NC(=Nc1ccc(Cl)cc1)c1ccccc1	-1.3%	2.5%	-2.4%	3.6%	-2.8%	3.3%
O[C@@H]1COC2[C@@H](O)CO[C@@H]21 (stereo partly drawn)	nt	nt	?	-23.3%	nt	nt
CC(C)(C)c1cc(=O)n(-c2ccccc2)[nH]1	?	-21.4%	-3.3%	-4.1%	-16.5%	39.8µM*
O=c1cnc2cnc(N3CCNCC3)nc2n1Cc1ccc(F)cc1	nt	nt	nt	nt	8.91µM*	nt
SMILES	Tau FP inhib	Tau fluor counter	TexasRed fluor	TRb SRC2 PPI	RGS12 GoLoco inh	Tau fibril ThT
COc1c(O)ccc2c1CN1CCc3cc4c(cc3[C@@H]1C2)OCO4	nt	nt	nt	nt	-7.7%[14.2 µM]	nt
COc1ccc(-c2cc3ncc(C(=O)c4cc([N+](=O)[O-])ccc4O)cn3n2)cc1	7.9%	-16.4%	3.6%	-1.0%	nt	7.08µM*
CCn1c(N)c(C(=O)NCC2CCCO2)sc1=S (stereo not drawn)	?	-15.9%	-2.0%	0.6%	-34.0%	35.5µM*
Cc1ccccc1NC(=O)COC(=O)c1ccc(S(C)(=O)=O)c([N+](=O)[O-])c1	-1.8%	?	-6.1%	-9.2%	-4.4%	12.6µM*
CCCN1CCCc2cc(CN)ccc21	-16.8%	?	9.1%	-9.0%	nt	25.1µM*
COC(=O)C(=O)/C=C(\O)c1ccc(C)cc1	?	?	-6.5%	2.0%	nt	22.4µM*
CCn1c(SC(C)C)nnc1-c1cc(-c2ccccc2)sc1N	-10.6%	?	-0.5%	0.5%	9.2%	12.6µM*
CC(=O)c1ccc(OC(=O)CCc2nc3ccccc3s2)cc1	?	-15.8%	0.5%	-0.6%	17.7%	15.8µM*
COc1cccc(-c2nn(-c3ccccc3)cc2C(=O)Nc2nccs2)c1	28.2µM*	?	-5.3%	2.6%	1.1%	-9.6%
N#C/C(=C\c1cc(Cl)cc(Cl)c1)c1cccnc1	?	-12.2%	-1.2%	7.6%	4.2%	-10.7%
COc1ccccc1CNc1nc(-c2cccc(NS(C)(=O)=O)c2)nc2ccccc12	nt	nt	nt	nt	10.6%	nt
Cc1ccc([N+](=O)[O-])cc1NC(=S)NC(=O)C(C)(C)C	-0.8%	-4.1%	0.5%	12.9%	-0.1%	-2.2%
Cc1nc(Nc2ccc(Cl)cc2Cl)sc1C(=O)Nc1ccccc1	-15.6%	?	-4.4%	1.2%	0.2%	?
CSC(=Nc1ccc(Cl)cc1)N[n+]1ccccc1	-5.6%	-1.6%	-1.2%	-1.2%	7.08µM*	-1.7%
COc1ccc(OCC(=O)NNc2c3ccccc3nc3ccccc23)cc1	?	15.8µM*[quencher]	-7.8%	-1.9%	-1.6%	6.31µM*
CCOC(=O)C1=C(N)n2c(s/c(=C/c3ccco3)c2=O)=C(C(=O)OC)C1c1ccco1 (stereo not drawn)	-18.3%	-25.9%	-28.8%	14.6%	193.1%	14.1µM*

Assay outcomes (PubChem BioAssay)
